Several values for one entry are separate records, joined by “and”; a condition that tells them apart may be missing. Equal entries are not always repeated. Among all 5,500 compounds or so, about 2,000 (36%) were called active. About 18% were inconclusive and are not listed. Rule as the data show it: active = normalized growth mostly below about 0.91 (no sharp cut-off); inconclusive = no clear call, values can overlap the other calls; inactive = mostly above about 0.92. The list shows a part of the results.
Assay: chemical genetic growth profiling, strain panel (AID 1159580);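 also: tested at 20 µM; growth read once vehicle control cultures reached saturation at 30 °C; 1 = growth at the plate median or of vehicle wells; lower values mean less growth of the strain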
Details: S. cerevisiae deletion strains, growth OD

Measured: normalized growth

CN(C)C(=S)SSC(=S)N(C)C
inactive: locus YDL185W, strain tfp1, hits give low values 0.967
active: locus YAL013W, strain DEP1, hits give low values 0.0581 | locus YAL021C, strain ccr4, hits give low values 0.0666 | locus YAL026C, strain drs2, hits give low values 0.0601 | locus YAL030W, strain snc1, hits give low values 0.0553 | locus YBL061C, strain skt5, hits give low values 0.0618 | locus YBR009C, strain hhf1, hits give low values 0.0687 | locus YBR021W, strain FUR4, hits give low values 0.0817 | locus YBR023C, strain chs3, hits give low values 0.061 | locus YBR171W, strain sec66, hits give low values 0.074 | locus YBR229C, strain ROT2, hits give low values 0.048 | locus YBR231C, strain swc5, hits give low values 0.0647 | locus YBR279W, strain paf1, hits give low values 0.0589 | locus YCL011C, strain gbp2, hits give low values 0.0557 | locus YCL016C, strain dcc1, hits give low values 0.0628 | locus YCL029C, strain bik1, hits give low values 0.0606 | locus YCL061C, strain MRC1, hits give low values 0.0642 | locus YCL069W, strain vba3, hits give low values 0.0641 | locus YCR088W, strain abp1, hits give low values 0.0578 | locus YDL005C, strain med2, hits give low values 0.0735 | locus YDL035C, strain GPR1, hits give low values 0.0496 | locus YDL040C, strain nat1, hits give low values 0.0566 | locus YDL074C, strain BRE1, hits give low values 0.08 | locus YDL101C, strain DUN1, hits give low values 0.0541 | locus YDL134C, strain PPH21, hits give low values 0.048 | locus YDL192W, strain arf1, hits give low values 0.0606 | locus YDR001C, strain nth1, hits give low values 0.0555 | locus YDR069C, strain doa4, hits give low values 0.0622 | locus YDR101C, strain arx1, hits give low values 0.0568 | locus YDR137W, strain rgp1, hits give low values 0.0857 | locus YDR150W, strain NUM1, hits give low values 0.0561 | locus YDR159W, strain sac3, hits give low values 0.0951 | locus YDR162C, strain NBP2, hits give low values 0.0528 | locus YDR195W, strain ref2 0.147 | locus YDR297W, strain sur2, hits give low values 0.0586 | locus YDR318W, strain mcm21, hits give low values 0.0615 | locus YDR334W, strain swr1, hits give low values 0.0607 | locus YDR335W, strain msn5, hits give low values 0.0573 | locus YDR388W, hits give low values 0.0573 | locus YDR392W, strain spt3, hits give low values 0.0953 | locus YDR502C, strain sam2, hits give low values 0.0603 | locus YEL003W, strain gim4, hits give low values 0.0529 | locus YEL037C, strain rad23, hits give low values 0.0561 | locus YEL061C, strain CIN8 (second series), hits give low values 0.06 | locus YEL061C, strain CIN8, hits give low values 0.0482 | locus YER015W, strain faa2, hits give low values 0.0644 | locus YER016W, strain bim1, hits give low values 0.0587 | locus YER110C, hits give low values 0.0744 | locus YER111C, strain swi4, hits give low values 0.0843 | locus YER155C, strain BEM2 (second series), hits give low values 0.0839 | locus YER155C, strain BEM2, hits give low values 0.0634 | locus YER167W, strain BCK2, hits give low values 0.0494 | locus YFR010W, strain ubp6, hits give low values 0.067 | locus YGL078C, strain dbp3, hits give low values 0.0559 | locus YGL086W, strain mad1, hits give low values 0.0545 | locus YGL167C, strain pmr1, hits give low values 0.0722 | locus YGL173C, strain kem1, hits give low values 0.0644 | locus YGL227W, strain vid30, hits give low values 0.0589 | locus YGL240W, strain doc1, hits give low values 0.0761 | locus YGL248W, strain PDE1, hits give low values 0.0464 | locus YGL253W, strain hxk2, hits give low values 0.0521 | locus YGR078C, strain PAC10, hits give low values 0.0501 | locus YGR135W, strain pre9, hits give low values 0.0684 | locus YGR229C, strain SMI1, hits give low values 0.0575 | locus YGR252W, strain gcn5, hits give low values 0.158 | locus YHR013C, strain ard1, hits give low values 0.107 | locus YHR027C, strain rpn1, hits give low values 0.0609 | locus YHR030C, strain SLT2, hits give low values 0.0503 and 0.115 | locus YHR079C, strain IRE1 (second series), hits give low values 0.0559 | locus YHR079C, strain IRE1, hits give low values 0.109 | locus YHR094C, strain hxt1, hits give low values 0.0581 | locus YHR129C, strain ARP1, hits give low values 0.0536 | locus YHR142W, strain chs7, hits give low values 0.0711 | locus YHR200W, strain rpn10, hits give low values 0.0592 | locus YIL066C, strain RNR3, hits give low values 0.0523 | locus YIL073C, strain SPO22, hits give low values 0.0945 | locus YIL125W, strain kgd1, hits give low values 0.0556 | locus YIR030C, strain dcg1, hits give low values 0.0579 | locus YJL092W, strain hpr5, hits give low values 0.0561 | locus YJL095W, strain BCK1 (second series), hits give low values 0.057 | locus YJL095W, strain BCK1, hits give low values 0.049 and 0.102 | locus YJL115W, strain asf1, hits give low values 0.0685 | locus YJL129C, strain trk1, hits give low values 0.0884 | locus YJL134W, strain LCB3, hits give low values 0.0489 | locus YJL154C, strain vps35, hits give low values 0.0623 | locus YJL164C, strain tpk1, hits give low values 0.0632 | locus YJL166W, strain qcr8, hits give low values 0.0627 | locus YJL168C, strain set2, hits give low values 0.0598 | locus YJL187C, strain SWE1 (second series), hits give low values 0.0476 | locus YJL187C, strain SWE1, hits give low values 0.0566 | locus YJR043C, strain POL32, hits give low values 0.0614 | locus YJR066W, strain TOR1, hits give low values 0.00175

— PubChem BioAssay AID1159580 (chemical genetic matrix, 2015)
